# Screening data from PubChem BioAssay.
# This is a sample that favours compounds with a hit; in the whole collection about 3.4% have one here.
# GPR151 activ: activators of human GPR151, primary screen, cell-based, PathHunter beta-arrestin, luminescence; 650,000 tested, 1% active; activation, % at 11.2 µM; G-protein coupled receptor 151 (Homo sapiens), Q8TDV0; PathHunter beta-arrestin GPR151 cells; in the data active means activation above about 4.9%;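 further: 0% = median of compound wells and 100% = cells with positive control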
# MITF inh: MITF inhibitors, primary screen, biochemical, AlphaScreen, human; 650,000 tested, 0.91% active; Microphthalmia-associated transcription factor (Homo sapiens), O75030; AlphaScreen MITF homodimerization, bead proximity signal; inhibition, % at 2.6 µM; AID 1259374, 2018; in the data active means inhibition above about 50%;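 further: 0% = vehicle wells with protein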
# Target sequence (O75030 whole entry, looked up): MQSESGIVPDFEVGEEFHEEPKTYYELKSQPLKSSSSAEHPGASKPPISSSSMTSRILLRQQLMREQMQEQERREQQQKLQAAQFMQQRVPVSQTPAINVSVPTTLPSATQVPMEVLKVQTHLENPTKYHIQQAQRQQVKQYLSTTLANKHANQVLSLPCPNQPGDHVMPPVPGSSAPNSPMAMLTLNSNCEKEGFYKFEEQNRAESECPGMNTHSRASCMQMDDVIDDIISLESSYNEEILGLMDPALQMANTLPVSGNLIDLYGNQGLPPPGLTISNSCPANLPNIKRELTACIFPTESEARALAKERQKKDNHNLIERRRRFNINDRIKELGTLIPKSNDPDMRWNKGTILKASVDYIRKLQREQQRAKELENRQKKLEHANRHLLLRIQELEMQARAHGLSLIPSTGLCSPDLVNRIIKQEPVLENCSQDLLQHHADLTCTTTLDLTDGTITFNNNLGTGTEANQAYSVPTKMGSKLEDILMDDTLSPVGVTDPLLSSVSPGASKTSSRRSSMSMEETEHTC
# FBW7 act: FBW7 E3 ligase activators, primary screen, biochemical, AlphaScreen, human; F-box/WD repeat-containing protein 7 (Homo sapiens), Q969H0; AlphaScreen FBW7–phospho-cyclin E peptide binding, activator screen; normalized activity (activation), % at 26.1 µM; 650,000 tested, 0.13% active; AID 1259310, 2017; in the data active means normalized activity above about 1.9%;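 further: purified mutant Fbw7 with reduced substrate affinity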
# TEAD-YAP block: TEAD-YAP interaction inhibition, primary screen, TEAD-YAP interaction inhibitor project, luminescence, HEK-TIYL cells | inhibition, % at 9.12 µM | TEAD-Gal4/YAP UAS-luciferase luminescence | 640,000 tested, 1.4% active; in the data active means inhibition above about 32%;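 further: 0% = median of test compound wells and 100% = reference inhibitor wells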
# GPR151 confirm: GPR151 activators, triplicate retest, confirmation, cell-based, PathHunter beta-arrestin, luminescence; GPR151 PathHunter beta-arrestin cells, 90 min; % of EA-reagent control over plate median; 6,700 tested, under 10 active; activation, % at 11.2 µM; AID 1508609, 2020; shares compounds with GPR151 activ;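 active means mean percent activation across replicates above the confirmation screen cutoff of 4.91%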
# GPR119 counter: GPR119 activators in beta-arrestin cells, counter-screen for GPR151 activator project, cell-based, PathHunter beta-arrestin, luminescence, triplicate. shares compounds with GPR151 activ. 90 min; 0 = compound-well median, 100 = enzyme-acceptor control. activation, % at 11.2 µM. 6,700 tested, 0.3% active;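 active means mean percent activation in the counterscreen above 29.09%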;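 further: counterscreen on off-target GPR119 to flag nonselective hits from the GPR151 activator screen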
# Numbers without * were called inactive; · = no result shown.
SMILES,GPR151 activ,MITF inh,FBW7 act,TEAD-YAP block,GPR151 confirm,GPR119 counter
CC(NCc1cc(Br)ccc1OCC(N)=O)C12CC3CC(CC(C3)C1)C2 (stereo not drawn),7.6*,1.5,-0.1,23.6,-0.8,-17.8
Cc1ccc2c(c1)cc(CN(Cc1ccco1)S(=O)(=O)c1ccccc1)c1nnnn12,6.7*,-11.7,0.2,-11.0,0.2,4.8
CCCC1CCc2c(sc(NS(=O)(=O)c3ccc(NC(C)=O)cc3)c2C(N)=O)C1 (stereo not drawn),10.0*,5.9,-0.1,1.3,-0.4,-9.2
Cc1cccc(NC(=O)NCC(c2ccc3c(c2)CCN3C)N2CCN(C)CC2)c1 (stereo not drawn),5.0*,8.4,-0.2,-8.2,0.4,13.5
OCCNc1ncnc2scc(-c3ccccc3)c12,-0.2,19.9,1.1,18.6,·,·
O=C(CCC(=O)Nc1ccccc1)N/N=C/c1cc([N+](=O)[O-])ccc1O,-0.7,10.8,0.1,-2.9,·,·
COc1ccc(F)c(CN2CCC3(CC2)CC3C(=O)NCc2cccnc2)c1 (stereo not drawn),0.0,4.2,0.0,-5.5,·,·
COc1cc(/C=C2/N=C(c3ccc(-c4ccccc4)cc3)OC2=O)cc(OC)c1OC,0.0,-3.8,0.0,-1.9,·,·
CC(C)C(=O)NC(C)c1nnc2n1CCN(Cc1ccco1)CC2 (stereo not drawn),11.6*,-24.3,0.1,-6.8,-0.1,8.7
COc1ccc(CCNC(=O)c2cccc(-n3c(=S)[nH]c4cc(Cl)ccc4c3=O)c2)cc1OC,5.8*,12.8,-0.2,5.1,-0.1,4.3
O=C(CCC(=O)c1ccc(Oc2ccccc2)cc1)Nc1cccnc1,6.8*,-25.2,0.0,4.4,-0.8,5.3
O=C(NC1=Nc2cccc3cccc1c23)c1ccc([N+](=O)[O-])cc1,5.5*,7.2,-0.1,2.3,-0.3,-12.2
CCN1CCc2c(sc(NC(=O)c3ccc(S(=O)(=O)N4CCCC(C)C4)cc3)c2C(=O)OC)C1 (stereo not drawn),5.3*,7.9,0.0,2.1,2.3,15.1
O=C(/C=C/Nc1cccc2cccnc12)c1ccccc1,-1.1,16.2,0.0,-51.5,·,·
CCC(Sc1nc2ccccc2c(=O)n1CCc1ccc(OC)c(OC)c1)C(=O)N(CC)CC (stereo not drawn),6.0*,18.9,0.7,5.4,1.1,9.2
CCC12CN3CC(CC)(CN(C1)C3c1ccccc1[N+](=O)[O-])C2=O (stereo not drawn),-0.3,6.8,0.0,-1.1,·,·
O=C(NCCOc1ccccc1)c1cccc(N2CCc3ccccc3C2)n1,-0.5,-17.1,0.1,-42.9,·,·
COCCNC(=O)c1ccc2c(c1)N(Cc1ccccc1C)C(=O)CS2,-0.5,3.4,-0.2,19.5,·,·
CCC(C)NCCOCCOc1cc(Cl)ccc1Cl (stereo not drawn),-0.5,48.3,0.4,6.3,·,·
O=C(Cc1cccc(F)c1)N1CCC(O)(c2ccccn2)CC1,0.0,-3.8,-0.1,0.4,·,·
Cc1cc(C)cc(N(C(C)C(=O)O)S(C)(=O)=O)c1 (stereo not drawn),5.5*,9.9,0.0,-13.9,0.1,8.8
O=C1CC(NCCC2=CCCCC2)C(=O)N1c1cccc(Cl)c1 (stereo not drawn),-0.8,-19.3,0.0,4.2,·,·
O=C(NN1C(=O)/C(=C\c2ccco2)SC1=S)c1ccccc1Cl,-0.3,34.8,-0.5,1.3,·,·
O=C(N/N=C/c1ccc(F)cc1)C(=O)Nc1cccc(Cl)c1,5.0*,9.8,-0.1,0.6,0.8,12.3
CCOCCn1c(=NC(=O)C2CC2)sc2cc(S(C)(=O)=O)ccc21,8.7*,3.4,0.5,1.4,1.4,6.8
SMILES,GPR151 activ,MITF inh,FBW7 act,TEAD-YAP block,GPR151 confirm,GPR119 counter
CC(=O)Nc1ccc(NC(=O)c2ccc3nc(-c4ccc(C(=O)NC5CC5)cc4)sc3c2)cc1,11.1*,2.3,0.0,9.9,0.5,3.1
C/C=C(\C)CN1CCc2nnc(CNC(=O)CCc3cccnc3)n2CC1,15.3*,8.8,0.1,4.8,-0.4,-3.5
CNC(=O)C1CCN(S(=O)(=O)c2cc(OC)ccc2OC)CC1,-0.3,6.9,0.0,3.8,·,·
COC(=O)CNc1ncnc2scc(-c3ccccc3)c12,-0.8,10.4,0.2,-4.0,·,·
CCCNC(=O)c1cc(Nc2cccc(N(C)C)c2)nc2ccccc12,-1.6,-6.8,-0.1,3.6,·,·
CCOc1ccccc1N(C)S(=O)(=O)c1ccc2[nH]cc(C(=O)N(CC)CC)c(=O)c2c1,5.9*,-9.3,-0.1,6.4,-0.1,7.9
CCn1nc(C)c(CN2CCOc3ccc(C(C)(O)COc4ccccc4)cc3C2)c1C (stereo not drawn),6.3*,-10.5,-0.1,-0.8,-1.3,-13.3
COC(=O)c1sc2ccccc2c1NC(=O)c1ccc(C(=O)c2ccccc2)cc1,1.6,11.3,-0.1,6.5,·,·
CC(C)c1ccc(N2CC(O)=C(c3nc4ccccc4[nH]3)C2=N)cc1,7.9*,10.3,0.1,-9.1,-0.2,-2.0
CCN(CC)C(=O)CN1C(=O)C(O)(CC(=O)c2ccccc2)c2ccccc21 (stereo not drawn),7.6*,11.3,0.7,5.2,0.1,0.8
CCc1cccc(NC(=O)Nc2ccccc2)c1,-0.3,-8.9,0.6,-82.7,·,·
O=C(N/N=C/c1cc(Cl)cc([N+](=O)[O-])c1O)c1ccccc1O,5.1*,6.9,-0.5,-1.4,-0.9,4.0
CCC(Sc1nc2ccccc2c2nc(C)nn12)C(=O)NCc1ccco1 (stereo not drawn),8.7*,10.9,0.0,1.5,0.0,10.9
CCC(=O)Nc1nc(C)c(-c2csc(Nc3cc(OC)ccc3OC)n2)s1,-0.4,16.4,-0.1,6.0,·,·
CCCOc1cccc(C2c3c(oc4ccccc4c3=O)C(=O)N2CCCN(CC)CC)c1 (stereo not drawn),-1.5,18.4,0.6,-20.7,·,·
CN=c1scc(C)n1/N=C/c1ccc(O)c(O)c1O,-0.3,12.6,-0.5,17.9,·,·
CCOCCOC(=O)C1=C(C)NC2=C(C(=O)CC(c3ccc(Cl)cc3)C2)C1c1ccc(Cl)cc1 (stereo not drawn),7.4*,-1.2,0.4,17.4,-1.2,-3.9
COCc1ccc(CN2CCCC(CNS(=O)(=O)c3ccc(OC)cc3)C2)o1 (stereo not drawn),4.9*,19.4,0.0,10.4,0.0,-4.8
Cc1ccc(NC(=O)NC(=O)c2cccc(Cn3cc(C(F)(F)F)ccc3=O)c2)nc1,3.9,6.5,-0.1,-13.3,·,·
Cc1ccc(C(=O)NCN2CCN(c3ccccc3)CC2)cc1,6.0*,6.6,0.0,8.8,-0.4,-6.7
